Test results published in the supplement of paper PMC12282887.
± gives the standard deviation of the averaged measurements.

Tests used:
Assay in all cases: promoter activity interaction Z-score (Lux/OD deviation from empty-vector control); higher = stronger promoter induction by the compound
[1] = tested on: E. coli BW25113 acrABp lux reporter
In short: (§1)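 Reporter strains of E. coli BW25113 grew at 37°C in 40 µl LB Lennox in 384-well plates. Readings of OD600 and luminescence were taken every 30 min over 12 h, integrated over 0–8 h (wild type) or 1–9 h (deletion strains), and wells below 10% of the median growth value were excluded. Scores are Z-transformed residuals of growth-normalised luminescence from a fit against a control.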

[2] = tested on: E. coli BW25113 micFp lux reporter
In short: as §1

[3] = tested on: E. coli BW25113 ompFp lux reporter
In short: as §1

[4] = tested on: E. coli BW25113 robp lux reporter
In short: as §1

[5] = tested on: E. coli BW25113 soxSp lux reporter
In short: as §1

[6] = tested on: E. coli BW25113 tolCp lux reporter
In short: as §1

[7] = 19.1 µg/ml, genetic background: wild type
[8] = 19.1 µg/ml, genetic background: ΔmarA
[9] = 19.1 µg/ml, genetic background: Δrob
[10] = 19.1 µg/ml, genetic background: ΔsoxS
[11] = 38.3 µg/ml, genetic background: wild type
[12] = 38.3 µg/ml, genetic background: ΔmarA
[13] = 38.3 µg/ml, genetic background: Δrob
[14] = 38.3 µg/ml, genetic background: ΔsoxS
[15] = 76.6 µg/ml, genetic background: wild type
[16] = 76.6 µg/ml, genetic background: ΔmarA
[17] = 76.6 µg/ml, genetic background: Δrob
[18] = 76.6 µg/ml, genetic background: ΔsoxS
[19] = 153.1 µg/ml, genetic background: wild type
[20] = 153.1 µg/ml, genetic background: ΔmarA
[21] = 153.1 µg/ml, genetic background: Δrob
[22] = 153.1 µg/ml, genetic background: ΔsoxS

Nc1ccc(C(=O)O)c(O)c1 [4-Aminosalicylic acid]
promoter activity interaction Z-score [1, 7]: -0.149 ± 0.057
promoter activity interaction Z-score [1, 8]: -0.463 ± 0.94
promoter activity interaction Z-score [1, 9]: -0.0648 ± 0.1
promoter activity interaction Z-score [1, 10]: 0.0906 ± 0.23
promoter activity interaction Z-score [1, 11]: -0.194 ± 0.071
promoter activity interaction Z-score [1, 12]: -0.226 ± 0.02
promoter activity interaction Z-score [1, 13]: 0.179 ± 0.24
promoter activity interaction Z-score [1, 14]: 0.221 ± 0.28
promoter activity interaction Z-score [1, 15]: -0.276 ± 0.035
promoter activity interaction Z-score [1, 16]: -0.0192 ± 0.31
promoter activity interaction Z-score [1, 17]: -0.218 ± 0.18
promoter activity interaction Z-score [1, 18]: -0.00319 ± 0.25
promoter activity interaction Z-score [1, 19]: -0.212 ± 0.19
promoter activity interaction Z-score [1, 20]: 0.164 ± 0.025
promoter activity interaction Z-score [1, 21]: 0.0189 ± 0.39
promoter activity interaction Z-score [1, 22]: 0.952 ± 1.3
promoter activity interaction Z-score [2, 7]: 0.127 ± 0.069
promoter activity interaction Z-score [2, 8]: 0.157 ± 0.12
promoter activity interaction Z-score [2, 9]: 0.223 ± 0.068
promoter activity interaction Z-score [2, 10]: 0.335 ± 0.24
promoter activity interaction Z-score [2, 11]: 0.103 ± 0.31
promoter activity interaction Z-score [2, 12]: 0.0571 ± 0.12
promoter activity interaction Z-score [2, 13]: 0.346 ± 0.16
promoter activity interaction Z-score [2, 14]: 0.348 ± 0.31
promoter activity interaction Z-score [2, 15]: 0.399 ± 0.11
promoter activity interaction Z-score [2, 16]: 0.312 ± 0.014
promoter activity interaction Z-score [2, 17]: 0.842 ± 0.12
promoter activity interaction Z-score [2, 18]: 0.567 ± 0.32
promoter activity interaction Z-score [2, 19]: 0.955 ± 0.34
promoter activity interaction Z-score [2, 20]: 0.278 ± 0.066
promoter activity interaction Z-score [2, 21]: 1.89 ± 0.16
promoter activity interaction Z-score [2, 22]: 2.24 ± 0.04
promoter activity interaction Z-score [3, 7]: -0.191 ± 0.28
promoter activity interaction Z-score [3, 8]: -0.0337 ± 0.042
promoter activity interaction Z-score [3, 9]: 0.485 ± 0.12
promoter activity interaction Z-score [3, 10]: 0.498 ± 0.63
promoter activity interaction Z-score [3, 11]: -0.538 ± 0.33
promoter activity interaction Z-score [3, 12]: 0.43 ± 0.48
promoter activity interaction Z-score [3, 13]: 0.92 ± 0.71
promoter activity interaction Z-score [3, 14]: 0.203 ± 0.35
promoter activity interaction Z-score [3, 15]: -0.751 ± 0.39
promoter activity interaction Z-score [3, 16]: -0.414 ± 0.39
promoter activity interaction Z-score [3, 17]: -0.49 ± 0.65
promoter activity interaction Z-score [3, 18]: -0.5 ± 0.67
promoter activity interaction Z-score [3, 19]: -0.516 ± 0.52
promoter activity interaction Z-score [3, 20]: 0.0436 ± 0.35
promoter activity interaction Z-score [3, 21]: 0.0977 ± 1
promoter activity interaction Z-score [3, 22]: 0.625 ± 1.1
promoter activity interaction Z-score [4, 7]: -0.222 ± 0.014
promoter activity interaction Z-score [4, 8]: -0.199 ± 0.69
promoter activity interaction Z-score [4, 9]: -0.314 ± 0.28
promoter activity interaction Z-score [4, 10]: -0.201 ± 0.76
promoter activity interaction Z-score [4, 11]: -0.158 ± 0.15
promoter activity interaction Z-score [4, 12]: 0.308 ± 0.07
promoter activity interaction Z-score [4, 13]: 0.333 ± 0.35
promoter activity interaction Z-score [4, 14]: 0.11 ± 0.31
promoter activity interaction Z-score [4, 15]: -0.0528 ± 0.63
promoter activity interaction Z-score [4, 16]: -0.845 ± 0.11
promoter activity interaction Z-score [4, 17]: -0.29 ± 0.49
promoter activity interaction Z-score [4, 18]: -0.381 ± 0.64
promoter activity interaction Z-score [4, 19]: -0.356 ± 0.24
promoter activity interaction Z-score [4, 20]: 0.439 ± 0.5
promoter activity interaction Z-score [4, 21]: -0.252 ± 0.99
promoter activity interaction Z-score [4, 22]: 0.0401 ± 0.42
promoter activity interaction Z-score [5, 7]: 0.0858 ± 0.3
promoter activity interaction Z-score [5, 8]: 0.563 ± 0.097
promoter activity interaction Z-score [5, 9]: 0.674 ± 0.079
promoter activity interaction Z-score [5, 10]: 0.458 ± 0.71
promoter activity interaction Z-score [5, 11]: -0.0504 ± 0.074
promoter activity interaction Z-score [5, 12]: 0.547 ± 0.088
promoter activity interaction Z-score [5, 13]: 0.688 ± 0.15
promoter activity interaction Z-score [5, 14]: 0.377 ± 0.54
promoter activity interaction Z-score [5, 15]: 0.102 ± 0.028
promoter activity interaction Z-score [5, 16]: 0.199 ± 0.076
promoter activity interaction Z-score [5, 17]: 0.581 ± 0.14
promoter activity interaction Z-score [5, 18]: 0.29 ± 0.88
promoter activity interaction Z-score [5, 19]: -0.173 ± 0.12
promoter activity interaction Z-score [5, 20]: 0.349 ± 0.045
promoter activity interaction Z-score [5, 21]: 0.403 ± 0.16
promoter activity interaction Z-score [5, 22]: 0.259 ± 0.95
promoter activity interaction Z-score [6, 7]: -0.487 ± 1.9
promoter activity interaction Z-score [6, 8]: -1.05 ± 0.26
promoter activity interaction Z-score [6, 9]: 1.71 ± 2
promoter activity interaction Z-score [6, 10]: -0.0483 ± 0.2
promoter activity interaction Z-score [6, 11]: -0.154 ± 1.3
promoter activity interaction Z-score [6, 12]: -0.0748 ± 0.1
promoter activity interaction Z-score [6, 13]: 0.149 ± 0.17
promoter activity interaction Z-score [6, 14]: 0.687 ± 1.6
promoter activity interaction Z-score [6, 15]: -0.119 ± 0.018
promoter activity interaction Z-score [6, 16]: -0.241 ± 0.77
promoter activity interaction Z-score [6, 17]: 1.64 ± 0.41
promoter activity interaction Z-score [6, 18]: -0.423 ± 0.15
promoter activity interaction Z-score [6, 19]: 0.606 ± 0.32
promoter activity interaction Z-score [6, 20]: 0.0837 ± 0.18
promoter activity interaction Z-score [6, 21]: 0.207 ± 0.77
promoter activity interaction Z-score [6, 22]: 1.76 ± 0.4
